Results published in PubChem BioAssay (Tox21).
Inconclusive results are not listed. Calls of active or inactive are those of the source. Unless noted, calls follow the shape of the dose curve; as a rule, active = well fitted curve in the direction sought with a large enough effect in the repeat runs; inconclusive = weak or mixed curves; inactive = no such curve, though single readings can be large; an effect the other way counts as inactive or inconclusive.

Tests used:
[1] = qHTS RealTime-Glo MT Cell Viability Assay in HEK293 cells - 8 hour (AID 1224887); also: top concentration of the series differs between compounds; nearly all actives have a fitted effect of over 50% in size
How it was run: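 Luminescence readout at each listed time point; HEK293, 600 cells/well, RealTime-Glo MT reagent added with cells; compounds pinned (23 nL in DMSO) after 5 h at 37 C; continuous culture at 37 C.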

[2] = A CellTox Green Cytotoxicity Assay to monitor cytotoxicity in HEK293 cells - 16 hour (AID 1224888); also: nearly all actives have a fitted effect of over 35% in size
How it was run: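 Read-out: fluorescence of a cell-impermeant cyanine dye staining DNA of dead cells, proportional to cytotoxicity. HEK293, 600 cells/well with reagent, compound (23 nL DMSO) added after 5 h; reads at 0, 8, 16, 24, 32, 40 h.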

[3] = qHTS RealTime-Glo MT Cell Viability Assay in HepG2 cells - 0 hour (AID 1224889); also: nearly all actives have a fitted effect of over 50% in size
How it was run: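 HepG2 cells were seeded at 600 cells/well together with NanoLuc luciferase and a cell-permeant prosubstrate, preincubated 5 h at 37 C/5% CO2, then pin-dosed with compounds in DMSO. Nonlytic luminescence from viable cells was read at each time point.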

[4] = A CellTox Green Cytotoxicity Assay to monitor cytotoxicity in HepG2 cells - 8 hour (AID 1224890); also: nearly all actives have a fitted effect of over 45% in size
How it was run: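 HepG2, 600 cells/well premixed w/ CellTox Green; 5 h settle, 37 C/5% CO2; pintool cpd add (DMSO); 37 C, 40 h; fluorescence read at 0, 8, 16, 24, 32, 40 h.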

[5] = qHTS assay to identify small molecule antagonists of the estrogen receptor alpha (ER-alpha) signaling pathway using the BG1 cell line in the presence of 0.1 nM 17-beta-estradiol - cell viability counter screen (AID 1259241); also: nearly all actives have a fitted effect of over 40% in size
How it was run: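 In this screen, hormone-deprived VM7Luc4E2 cells were seeded at 4,000 per well, dosed with compound and 0.1 nM estradiol final, and incubated 22 hr at 37C and 5% CO2; fluorogenic live-cell protease signal reported viability.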

[6] = qHTS assay to identify small molecule antagonists of the androgen receptor (AR) signaling pathway using the MDA cell line in the presence of 0.5 nM R1881 - cell viability counter screen (AID 1259242); also: nearly all actives have a fitted effect of over 45% in size
How it was run: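 Live-cell protease fluorescence, CellTiter-Fluor, 30 min at 37C. Cells: MDA-kb2, 3,000/well, preincubated 5 hr. Compounds plus 0.5 nM R1881 final, 16 hr, 37C, 0% CO2.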

[7] = biological target: Estrogen receptor (Homo sapiens) (UniProt P03372); test: qHTS assay to identify small molecule antagonists of the estrogen receptor alpha (ER-alpha) signaling pathway using the BG1 cell line in the presence of 0.1 nM 17-beta-estradiol (AID 1259244); also: nearly all actives have a fitted effect of over 50% in size
How it was run: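 Luminescence after ONE-Glo (30 min, room temperature) measured ERE-luciferase activity in VM7Luc4E2 cells treated 22 h with compound and 0.1 nM final 17beta-estradiol as stimulator.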

[8] = qHTS assay to identify small molecule phospholipidosis (PLD) inducers (AID 1259344; active = well fitted curve in the direction sought with a large enough effect; an effect the other way counts as inactive or inconclusive)
How it was run: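 Cells (HepG2, 900 per well) attach for 4 h, receive LipidTOX Red and compound together, incubate 24 h at 37 C, are fixed 30 min with paraformaldehyde/Hoechst, then imaged at one site per well.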

[9] = qHTS assay to identify small molecule HDAC inhibitors (AID 1259364);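 also: wild-type HCT-116 cells with endogenous class I/II HDAC activity; top concentration of the series differs between compounds; nearly all actives have a fitted effect of over 45% in size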
How it was run: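 HCT-116 (wild type), 1,500 cells/well, overnight; compound 2 hr 37C 5% CO2; HDAC-Glo I/II reagent 30 min RT; luminescence readout.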

[10] = qHTS assay to identify small molecule HDAC inhibitors - cell viability counter screen (AID 1259365); also: series mostly up to about 92 µM; nearly all actives have a fitted effect of over 50% in size
How it was run: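 Measured quantity is CellTiter-Glo luminescence from wild-type HCT-116 cells after compound incubation of 2hr at 37C, 5% CO2; reagent developed 30min at room temperature.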

[11] = qHTS assay to identify small molecule agonists of the sonic hedgehog signaling (Shh) pathway - cell viability counter screen (AID 1259366); also: nearly all actives have a fitted effect of over 50% in size
How it was run: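 In quantitative high-throughput format, 3T3 Gli1-Luc cells were exposed to compounds for 24hr and multiplexed for viability using CellTiter-Fluor, incubated 1hr at 37C before the fluorescence read.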

[12] = qHTS assay to identify small molecule antagonists of the sonic hedgehog signaling (Shh) pathway - cell viability counter screen (AID 1259367); also: nearly all actives have a fitted effect of over 55% in size
How it was run: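 Cytotoxicity was assessed in parallel with Shh reporter activity by measuring live-cell protease fluorescence (CellTiter-Fluor) in NIH/3T3 cells stably carrying Gli1-Luc, treated with compound under conditioned medium stimulation for 23 hr plus 1 hr reagent incubation.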

[13] = qHTS assay to identify small molecule agonists of the sonic hedgehog signaling (Shh) pathway (AID 1259368; calls by dose curve;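 also: NIH/3T3-derived 3T3Gli1-Luc cells carrying a stable Gli1-driven firefly luciferase reporter; series mostly up to about 92 µM; nearly all actives have a fitted effect of over 15% in size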)
How it was run: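 Read-out: firefly luciferase luminescence from a Gli1 response element reporter stably integrated in NIH/3T3-derived 3T3Gli1-Luc cells, measured 30 min at room temperature after reagent addition. Compound exposure lasted 24 hr at 37 C, 5% CO2.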

[14] = qHTS assay to identify small molecule antagonists of the sonic hedgehog signaling (Shh) pathway (AID 1259369; calls by dose curve; also: nearly all actives have a fitted effect of over 45% in size)
How it was run: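 Luminescence readout: firefly Luc under Gli1 response element in 3T3Gli1-Luc cells (NIH/3T3 clone). Antagonist mode, stimulation by conditioned medium; compound exposure 24hr at 37 C, 5% CO2.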

[15] = qHTS assay to identify small molecule agonists of the androgen receptor (AR) signaling pathway in the presence of an antagonist - cell viability counter screen (AID 1259379);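 also: MDA-kb2 human breast cancer cells carrying an MMTV luciferase reporter; series mostly up to about 92 µM; nearly all actives have a fitted effect of over 25% in size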
How it was run: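 Viability counter screen: CellTiter-Fluor fluorescence, measured in the same wells as the luciferase read-out. MDA-kb2 cells, 3,000/well, with nilutamide at 3.0uM final and compounds at 15 concentrations, 16 hr at 37C, 0% CO2.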

[16] = qHTS assay to identify small molecule agonists of the estrogen receptor beta (ER-beta) signaling pathway - cell viability counter screen (AID 1259380); also: nearly all actives have a fitted effect of over 30% in size
How it was run: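 Luminescence read-out (CellTiter-Glo, 30 min, room temp) taken in the same wells as the beta-lactamase reporter assay; ER-beta-UAS-bla HEK293T cells exposed to DMSO-dissolved compounds for 16 hr at 37C in 2% charcoal-stripped FBS medium.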

[17] = biological target: Estrogen receptor beta (Homo sapiens) (UniProt Q92731); test: qHTS assay to identify small molecule agonists of the estrogen receptor beta (ER-beta) signaling pathway (AID 1259377; active = well fitted activation curve with a large enough effect in the signal ratio in the repeat runs, not every such curve was filed as active; the % refers to the signal ratio)
How it was run: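 Reporter cells (HEK293T, ER-beta-UAS-bla) receive compounds or DMSO after a 6 hr pre-incubation. They then incubate 16 hr at 37C/5% CO2, and fluorescence from LiveBLAzer B/G substrate is measured after 2 hours at room temperature.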

[18] = biological target: Estrogen receptor beta (Homo sapiens) (UniProt Q92731); test: qHTS assay to identify small molecule antagonists of the estrogen receptor beta (ER-beta) signaling pathway (AID 1259378; active = well fitted inhibition curve with a large enough effect in the signal ratio in the repeat runs, not every such curve was filed as active; the % refers to the signal ratio)
How it was run: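 ER-beta-UAS-bla HEK293T (GripTite) cells in 2% charcoal-stripped FBS medium were preincubated 6 hr at 37C, dosed with compound, then stimulated with 1 nM E2 (final) for 16 hr; beta-lactamase reporter read by B/G FRET fluorescence after 2 hr substrate loading.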

[19] = biological target: Androgen receptor (Homo sapiens) (UniProt P10275); test: qHTS assay to identify small molecule antagonists of the androgen receptor (AR) signaling pathway using the MDA cell line in the presence of 0.5 nM R1881 (AID 1259243); also: nearly all actives have a fitted effect of over 50% in size
How it was run: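 MDA-kb2, MMTV-luc (AR/GR elements); 3,000 cells/well; cpd + 0.5 nM R1881 final; 16 hr 37C, 0% CO2; ONE-Glo 30 min RT; luminescence.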

[20] = biological target: Androgen receptor (Homo sapiens) (UniProt P10275); test: qHTS assay to identify small molecule agonists of the androgen receptor (AR) signaling pathway in the presence of an antagonist (AID 1259381; calls by dose curve; also: nearly all actives have a fitted effect of over 15% in size)
How it was run: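 Luciferase read-out (ONE-Glo, 30min room temperature) in MDA-kb2 MMTV-reporter cells; agonist mode run in presence of AR antagonist nilutamide, 3.0uM final. Compounds tested as 15-point series, 16hr exposure at 37C, 0% CO2.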

Measured: Potency

Estrogen receptor beta (Homo sapiens), sequence (Q92731 whole entry, looked up): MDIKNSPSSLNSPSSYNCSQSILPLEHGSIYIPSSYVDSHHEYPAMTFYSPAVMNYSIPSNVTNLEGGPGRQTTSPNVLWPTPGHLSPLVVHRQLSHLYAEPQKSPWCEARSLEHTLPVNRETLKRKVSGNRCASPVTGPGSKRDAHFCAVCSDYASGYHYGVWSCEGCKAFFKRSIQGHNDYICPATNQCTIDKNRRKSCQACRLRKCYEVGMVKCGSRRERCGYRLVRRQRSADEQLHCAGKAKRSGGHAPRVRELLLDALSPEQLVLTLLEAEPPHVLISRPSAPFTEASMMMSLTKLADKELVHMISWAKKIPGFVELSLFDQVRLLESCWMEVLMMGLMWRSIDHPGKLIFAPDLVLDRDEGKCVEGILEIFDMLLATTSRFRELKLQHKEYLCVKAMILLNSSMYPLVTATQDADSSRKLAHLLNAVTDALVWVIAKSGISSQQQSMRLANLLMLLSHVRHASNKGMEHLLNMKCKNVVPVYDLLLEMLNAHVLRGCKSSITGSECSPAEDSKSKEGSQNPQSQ
Estrogen receptor (Homo sapiens), sequence (P03372 whole entry, looked up): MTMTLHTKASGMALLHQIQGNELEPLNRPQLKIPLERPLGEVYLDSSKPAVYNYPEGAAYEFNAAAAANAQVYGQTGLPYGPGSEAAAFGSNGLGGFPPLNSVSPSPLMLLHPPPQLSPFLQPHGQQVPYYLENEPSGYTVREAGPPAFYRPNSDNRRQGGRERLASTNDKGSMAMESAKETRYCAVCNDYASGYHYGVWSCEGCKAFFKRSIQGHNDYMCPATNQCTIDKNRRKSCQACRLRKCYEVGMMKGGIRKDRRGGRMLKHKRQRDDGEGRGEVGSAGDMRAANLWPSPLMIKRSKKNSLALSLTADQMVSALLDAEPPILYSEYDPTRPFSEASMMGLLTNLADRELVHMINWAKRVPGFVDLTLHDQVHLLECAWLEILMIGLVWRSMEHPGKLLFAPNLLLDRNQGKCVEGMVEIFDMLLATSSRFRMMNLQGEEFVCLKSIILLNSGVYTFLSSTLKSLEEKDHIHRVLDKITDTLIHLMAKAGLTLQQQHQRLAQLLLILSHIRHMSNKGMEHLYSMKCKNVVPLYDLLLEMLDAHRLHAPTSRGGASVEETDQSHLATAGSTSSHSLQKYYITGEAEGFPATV
Androgen receptor (Homo sapiens), sequence (P10275 whole entry, looked up): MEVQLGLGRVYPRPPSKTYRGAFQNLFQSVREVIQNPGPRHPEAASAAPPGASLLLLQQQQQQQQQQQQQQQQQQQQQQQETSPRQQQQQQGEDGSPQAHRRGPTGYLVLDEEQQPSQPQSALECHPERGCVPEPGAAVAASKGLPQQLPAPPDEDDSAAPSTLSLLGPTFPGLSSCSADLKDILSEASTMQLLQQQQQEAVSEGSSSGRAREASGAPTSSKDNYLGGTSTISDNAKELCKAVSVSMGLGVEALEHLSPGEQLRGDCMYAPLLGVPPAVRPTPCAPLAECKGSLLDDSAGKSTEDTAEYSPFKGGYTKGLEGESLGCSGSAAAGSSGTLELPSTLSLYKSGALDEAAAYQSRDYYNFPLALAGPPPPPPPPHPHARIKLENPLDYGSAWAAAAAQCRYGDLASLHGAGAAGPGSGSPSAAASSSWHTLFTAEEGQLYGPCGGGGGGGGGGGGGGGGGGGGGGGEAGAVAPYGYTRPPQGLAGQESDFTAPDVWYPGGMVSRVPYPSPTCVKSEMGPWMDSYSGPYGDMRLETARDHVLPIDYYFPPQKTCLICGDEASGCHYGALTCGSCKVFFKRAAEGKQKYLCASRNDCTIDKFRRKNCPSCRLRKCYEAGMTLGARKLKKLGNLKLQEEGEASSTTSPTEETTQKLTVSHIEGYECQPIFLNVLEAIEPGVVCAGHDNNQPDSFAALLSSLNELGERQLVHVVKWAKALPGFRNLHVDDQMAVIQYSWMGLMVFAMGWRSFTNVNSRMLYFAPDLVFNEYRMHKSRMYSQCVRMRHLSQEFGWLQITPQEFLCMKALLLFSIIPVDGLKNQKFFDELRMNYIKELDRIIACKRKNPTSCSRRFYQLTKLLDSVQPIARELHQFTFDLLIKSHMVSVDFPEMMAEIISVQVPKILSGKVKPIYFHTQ

CN(C)CCCO[C@@H]1[C@H]2OC(C)(C)O[C@H]2O[C@@H]1C(O)CO (some centres undefined)
inactive: [1] | [2] | [3] | [4] | [5] | [6] | [7] | [8] | [9] | [10] | [11] | [12] | [13] | [14] | [15] | [16]

O=C(Cn1ccnc1[N+](=O)[O-])NCc1ccccc1
inactive: [1] | [2] | [3] | [4] | [5] | [6] | [7] | [8] | [9] | [10] | [11] | [12] | [13] | [14] | [17] | [18] | [15] | [16]

Cc1ccc(C(=O)O)cc1[N+](=O)[O-]
inactive: [1] | [2] | [3] | [4] | [5] | [6] | [19] | [7] | [9] | [10] | [11] | [12] | [13] | [14] | [17] | [18] | [15] | [16] | [20]

O=Cc1cc2ccccc2o1
inactive: [1] | [2] | [3] | [4] | [5] | [6] | [9] | [10] | [11] | [12] | [13] | [14] | [15] | [16]

CC1=C(O)C(=O)C(C)O1 (centres undefined)
inactive: [1] | [2] | [3] | [4] | [5] | [6] | [7] | [9] | [10] | [11] | [12] | [13] | [14] | [18] | [15]

N#Cc1cscn1
inactive: [1] | [2] | [3] | [4] | [5] | [6] | [9] | [10] | [11] | [12] | [13] | [14] | [17] | [15] | [16]

C=C(C)c1cccc(C(C)(C)N=C=O)c1
inactive: [1] | [2] | [3] | [4] | [5] | [6] | [7] | [9] | [10] | [11] | [12] | [13] | [14] | [17] | [18] | [15] | [16]
